“And” between values parts separate entries of the source, which are not always exact repeats. Equal values may be shown once. Results filed as inconclusive are left out. The source holds several records for some structures; these can differ, active in one and inactive in another. The source made the active and inactive calls. How the source made its calls: active means hit-call score of the fitted dose curve at least 0.9, where 1 is the maximum; inconclusive means response in the unintended direction; inactive means score below 0.9.
Test: TOX21_p53_BLA_p2_viability: Viability Assessment in the Tox21 HCT-116 p53 Agonism Beta-lactamase Assay, Phase 2 (AID 2283591);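 further: compound exposure lasted 16 h at 37 °C; actives lower the ATP signal meaning cytotoxicity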
Description: TOX21_p53_BLA_p2 is a cell-based, single-readout assay that uses HCT116, a human intestinal cell line, […] in a 1536-well plate.TOX21_p53_BLA_p2_viability is an assay readout measuring cellular ATP content and detected with CellTiter-Glo Luciferase-coupled ATP quantitation.TOX21_p53_BLA_p2_viability used a type of viability reporter where loss-of-signal activity can be used to understand changes in the cell viability. Furthermore, this assay endpoint can be referred to as a secondary readout, because this assay has produced multiple assay endpoints where this one serves a viability function. To generalize the intended target to other relatable targets, this assay endpoint is annotated to the cell cycle intended target family, where the subfamily is cytotoxicity.
Thawing Method: Place 14 mL of pre-warmed thaw medium into a 15 mL of conical tub. Remove the vial of cells to be thawed from liquid nitrogen and thaw rapidly by placing at 37C in a water bath with gentle agitation for 1-2 minutes. Decontaminate the vial by wiping with 70% ethanol before opening in a biological safety cabinet. Transfer the vial contents drop-wise into 14 mL of thaw medium in a sterile 15-mL conical tub. Centrifuge cells at 900 rpm for 4 minutes and resuspend in thaw medium. Transfer contents to the T75 tissue culture flask containing Thaw Medium and place flask in a humidified 37C/5% CO2 incubator. Switch to growth medium at first passage.Propagation Method: Aspirate medium, rinse once in DPBS, add 0.25% Trypsin/EDTA and swirl to coat the cell evenly. Add an equal volume of Growth Medium to inactivate Trypsin after 2-3 minutes incubation at 37C. Centrifuge cells at 900 rpm for 4 minutes and resuspend in growth medium. Cell should be passage or fed at least twice a week.Assay Protocol: Harvest cells from culture in growth medium and resuspend in assay medium. 2.2 Dispense 4000 cells/5 uL/well into 1536-well black/clear bottom plates using a Multidrop dispenser. After the cells were incubated at 37C for 5 hours, 23 nL of compounds dissolved in DMSO were transferred to the assay plate by a PinTool resulting in a 217-fold dilution. Incubate the plates for 16 hours at 37C, 5% CO2. Add 1 uL of 6X LiveBLAzer FRET B/G (CCF4-AM) Substrate Mixture to each well using a BioRAPTR dispenser and incubate the plates at room temperature for 2 hours. Measure fluorescence intensity at 460 and 530 nm emission and 405 nm excitation by an Envision detector. Data is expressed as the ratio of 460nm/530nm emissions. Add 4 uL of Cell-titer Glo to each well using BioRAPTR and incubate the plates at room temperature for […]. For cell viability readout that measures cytotoxicity, 4 ul/well of CellTiter-Glo reagent was added into the assay plates using a Flying Reagent Dispenser. After 30 min incubation at room temperature, the luminescence intensity in the plates was measured using a ViewLux plate reader.

| SMILES | outcome | AC50 |
| --- | --- | --- |
| CCCN(CCOc1c(Cl)cc(Cl)cc1Cl)C(=O)n1ccnc1 | inactive | – |
| CN1CSC(=S)N(C)C1 | inactive | – |
| O=S(=O)(O)C(F)(F)C(F)(F)C(F)(F)C(F)(F)C(F)(F)C(F)(F)C(F)(F)C(F)(F)F | inactive | 46.1 µM (active) |
| CCN(CC)C(=O)SCc1ccc(Cl)cc1 | inactive | – |
| Oc1cc(Cl)ccc1Oc1ccc(Cl)cc1Cl | inactive | 31.6 µM (active) |
| CCc1ccc(C(=O)NN(C(=O)c2cc(C)cc(C)c2)C(C)(C)C)cc1 | inactive | – |
| O=S1OCC2C(CO1)C1(Cl)C(Cl)=C(Cl)C2(Cl)C1(Cl)Cl (stereo not given) | – | 46.1 µM (active) and 81.5 µM (active) |
| N#Cc1c(Cl)c(Cl)c(Cl)c(C#N)c1Cl | inactive | 22.5 µM (active) |
| COC(=O)c1ccccc1S(=O)(=O)NC(=O)Nc1nc(C)nc(OC)n1 | inactive | – |
| O=C(Nc1ccccc1)Nc1cnns1 | inactive | – |
| CC[C@H](C)[C@H]1O[C@]2(C=C[C@@H]1C)C[C@@H]1C[C@@H](C/C=C(\C)[C@@H](O[C@H]3C[C@H](OC)[C@@H](O[C@H]4C[C@H](OC)[C@@H](O)[C@H](C)O4)[C@H](C)O3)[C@@H](C)/C=C/C=C3\CO[C@@H]4[C@H](O)C(C)=C[C@@H](C(=O)O1)[C@]34O)O2 (tested in a mixture with another compound) | – | 9.13 µM (active) and 43.5 µM (active) |
| O=C(O)CCCOc1ccc(Cl)cc1Cl | inactive | – |
| COC(=O)c1ccccc1S(=O)(=O)NC(=O)N(C)c1nc(C)nc(OC)n1 | inactive | – |
| CC(C)(C)C(O)/C(=C\c1ccc(Cl)cc1Cl)n1cncn1 (stereo not given) | inactive | – |
| Oc1ccc(Cl)cc1Cc1ccccc1 | – | 70.3 µM (active) and 66.7 µM (active) |
| COC(=O)c1ccccc1CS(=O)(=O)NC(=O)Nc1nc(OC)cc(OC)n1 | inactive | – |

| SMILES | outcome | AC50 |
| --- | --- | --- |
| CC(C)(C)C(O)C(Oc1ccc(Cl)cc1)n1cncn1 (stereo not given) | inactive | – |
| COP(=S)(OC)Oc1ccc([N+](=O)[O-])cc1 | inactive | – |
| C[C@H]1[C@H](c2ccc(Cl)cc2)SC(=O)N1C(=O)NC1CCCCC1 | inactive | – |
| CC1(c2ccc(Oc3ccccc3)cc2)OC(=O)N(Nc2ccccc2)C1=O (stereo not given) | inactive | – |
| COP(=S)(OC)Oc1ccc(SC)c(C)c1 | inactive | – |
| CCC(C)(C)C(=O)OC1=C(c2ccc(Cl)cc2Cl)C(=O)OC12CCCCC2 | inactive | – |
| CNC(=O)Oc1ccccc1OC(C)C | inactive | – |
| CCC(C)(NC(=O)c1cc(Cl)c(C)c(Cl)c1)C(=O)CCl (stereo not given) | – | 71.9 µM (active) |
| O=[N+]([O-])c1c(Cl)c(Cl)c(Cl)c(Cl)c1Cl | inactive | – |
| COc1nn(CSP(=S)(OC)OC)c(=O)s1 | inactive | – |
| ClC1C(Cl)C(Cl)C(Cl)C(Cl)C1Cl (stereo not given) | inactive | – |
| O=C(O)C(F)(F)C(F)(F)C(F)(F)C(F)(F)C(F)(F)C(F)(F)C(F)(F)F | inactive | – |
| O=C(O)COc1ccc(Cl)cc1Cl | inactive | – |
| O=C1c2ccccc2C(=O)N1SC(Cl)(Cl)Cl | inactive | – |
| CC1(C)C(C=C(Cl)Cl)C1C(=O)OC(C#N)c1ccc(F)c(Oc2ccccc2)c1 (stereo not given) | inactive | – |
| OCCOc1ccccc1 | inactive | – |

Source: PubChem BioAssay (EPA / NIEHS)
